Assay results from PubChem BioAssay (NCI).
About 79,000 compounds went through this panel and 15% of them were active in at least one assay; those are over-represented in the sample as a whole. Cut-off read from the data, not from the text of the source: active = growth inhibition above about 70%; inactive = the rest.

Key:
[1] = NCI Yeast Anticancer Drug Screen. Data for the rad50 strain (AID 155);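 note: 0% = growth of vehicle-only cultures of the same strain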; settings: S. cerevisiae rad50 strain growth inhibition; at 50.0 µM; active compounds read high
Method in brief: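 Inhibition values express reduced yeast growth in compound-treated cultures relative to vehicle-treated controls.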

[2] = NCI Yeast Anticancer Drug Screen. Data for the mec2-1 strain (AID 157); settings: S. cerevisiae mec2-1 strain, at 50.0 µM, active compounds read high
Method in brief: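 Using mec2-1 yeast: add compound, measure growth, express inhibition versus vehicle-treated cultures.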

[3] = NCI Yeast Anticancer Drug Screen. Data for the sgs1 mgt1 strain (AID 161);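 note: 0% = growth of cultures given vehicle only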; settings: S. cerevisiae sgs1 mgt1 strain, at 50.0 µM, active compounds read high
Method in brief: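 This yeast growth screen uses a strain with defined DNA-repair lesions; compound-treated growth is compared with vehicle-treated growth.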

[4] = NCI Yeast Anticancer Drug Screen. Data for the cln2 rad14 strain (AID 165);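 note: 0% = growth equal to vehicle treated cultures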; settings: S. cerevisiae cln2 rad14 strain, at 50.0 µM, active compounds read high
Method in brief: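 Yeast strain cln2 rad14, bearing defects in cell cycle control and DNA repair, serves as the test system; values reflect growth inhibition compared with vehicle.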

[5] = NCI Yeast Anticancer Drug Screen. Data for the bub3 strain (AID 167); settings: S. cerevisiae bub3 mutant strain, at 50.0 µM, active compounds read high
Method in brief: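 Steps: expose the mutant yeast strain to compound; grow alongside vehicle-treated cultures; measure growth; express inhibition against the vehicle cultures.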

[6] = NCI Yeast Anticancer Drug Screen. Data for the mlh1 rad18 strain (AID 175); settings: S. cerevisiae mlh1 rad18 strain growth inhibition; at 50.0 µM; active compounds read high
Method in brief: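 Steps: expose repair-defective yeast to compound; measure growth; express inhibition against vehicle-treated controls.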

Measured: growth inhibition

S=C(c1ccccc1Cl)N1CCOCC1
inactive: [1] 18.2% | [2] -22.2% | [3] 14.7% | [4] 17.1% | [5] 20.1% | [6] 13.8%

CCC(=O)CCc1ccc2ccccc2c1
inactive: [1] 22.2% | [2] 15.7% | [3] 10.9% | [4] -16.9% | [5] 23.5% | [6] 24.2%

CC(=O)C(C)C(=O)N1C(=O)N(C)C2(C)N(C)C(=O)NC12C (stereo not given)
inactive: [1] 2.05% | [2] -45.3% | [3] -24.3% | [4] 8.4% | [5] -5.8% | [6] 7.3%

O=c1[nH]c2ccccc2nc1/C=C/n1c(=S)[nH]c2ccccc21
inactive: [1] -31.4% | [2] -28.2% | [3] -46.4% | [4] -16.6% | [5] -33.5% | [6] -20.7%

O=C1/C(=C/c2ccc(Cl)cc2)CCC1CNc1ccc(Cl)cc1 (stereo not given)
inactive: [1] 17.1% | [2] 0.25% | [3] -15.6% | [4] -2.8% | [5] -16.2% | [6] -43.1%

CCN(CC)C1=Nc2ccccc2N(c2ccccc2)C(=S)C1
inactive: [1] 46.9% | [2] 25.5% | [3] 30.1% | [4] 13.9% | [5] 36.2% | [6] 51.2%

O=S(=O)(c1ccccc1)C1CCCCC1I (stereo not given)
inactive: [1] 45.9% | [2] 3.5% | [3] 21.4% | [4] -30.5% | [5] 23.7% | [6] 18.8%

O=[N+]([O-])c1ccc(N=Cc2ccccc2O)cc1
inactive: [1] -19.7% | [2] -8.05% | [3] -23.6% | [4] 4.3% | [5] 8.05% | [6] -6.9%

N#CCC(=O)NCCc1c[nH]c2ccccc12
inactive: [1] -18.1% | [2] 0.2% | [3] -14.7% | [4] -32.8% | [5] -6.1% | [6] -27.8%

COc1ccc(C2=Nc3ccccc3NC(=O)C2)cc1
inactive: [1] -10.2% | [2] -20.9% | [3] -12.6% | [4] 11.4% | [5] -17.1% | [6] -19.9%

O=S1(=O)C2CCC(Br)C1CCC2Br (stereo not given)
inactive: [1] 9.65% | [2] 13.8% | [3] 7.65% | [4] 14.2% | [5] -2.65% | [6] 10.9%

O=C(Cl)c1cc(-c2ccccc2)nc2c(Cl)cccc12
inactive: [1] 46.1% | [2] 39.4% | [3] 43% | [4] 39.1% | [5] 40.5% | [6] 38%

CC(=O)OC12C(C)=C(C)C(=O)N1c1ccccc1N2C(C)=O (stereo not given)
inactive: [1] -20.8% | [2] 2.55% | [3] 6.7% | [4] 15.9% | [5] 6.15% | [6] 11.1%

N/N=C1\C(=O)N(Cc2ccccc2)C(=O)C1C(=O)NCc1ccccc1 (stereo not given)
inactive: [1] 7.5% | [2] 13.8% | [3] 3.4% | [4] -36.8% | [5] 19.4% | [6] 3.5%

O=C(N/N=C/c1ccc(O)cc1)C1CCCO1 (stereo not given)
inactive: [1] 2.9% | [2] 26.5% | [3] -1.35% | [4] -64.2% | [5] 2.95% | [6] -9.45%

CN1CCN(Cc2cc(C(C)(C)C)cc(-c3ccccc3)c2O)CC1
inactive: [1] 39.4% | [2] -25.1% | [3] 6.9% | [4] 6.45% | [5] 8% | [6] 25.6%

Cc1ccc2c(c1)CN(C)c1ccc(C)cc1CN2C
inactive: [1] 17.4% | [2] -11.8% | [3] 22.9% | [4] 21.8% | [5] 9.65% | [6] 31.1%

Cc1nc(N)nc(C)c1N=Nc1ccc(Br)cc1Br
inactive: [1] 41.2% | [2] 4.5% | [3] 20.5% | [4] 5.05% | [5] 0.6% | [6] 15%

CC12CCC(=O)C=C1CCC1C2C(O)CC2(C)C1CCC2(O)C(=O)COC(=O)C1C2C=CC(C2)C1C(=O)O (stereo not given)
inactive: [1] 24.1% | [2] 9.45% | [3] 25% | [4] 12.1% | [5] -6.85% | [6] 25.1%

CN(N=O)C(N)=NC(=O)c1ccccc1
inactive: [1] 11.4% | [2] 10% | [3] 20.9% | [4] -20.6% | [5] -16.1% | [6] -35.3%
